Rows were chosen to be rich in hits. Some 1% of all compounds tested hit in one or more screens of this group.
TSHR antag = blocks TSH signaling through the human TSH receptor; TSHR-expressing cells, TSH-stimulated cAMP HTRF, 2 h; active compounds read low; activity change, negative = inhibition, % at 11.5 µM; 0.2% of 330,000 active; AID 504810;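 active means activity change below a set negative limit, meaning inhibition stronger than a set level, cut at about -70% in these data; inconclusive means activity change between two set negative limits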; further: on the % scale 0 is the no-effect control and ±100 the full control effect
Target sequence (P16473 whole entry, looked up): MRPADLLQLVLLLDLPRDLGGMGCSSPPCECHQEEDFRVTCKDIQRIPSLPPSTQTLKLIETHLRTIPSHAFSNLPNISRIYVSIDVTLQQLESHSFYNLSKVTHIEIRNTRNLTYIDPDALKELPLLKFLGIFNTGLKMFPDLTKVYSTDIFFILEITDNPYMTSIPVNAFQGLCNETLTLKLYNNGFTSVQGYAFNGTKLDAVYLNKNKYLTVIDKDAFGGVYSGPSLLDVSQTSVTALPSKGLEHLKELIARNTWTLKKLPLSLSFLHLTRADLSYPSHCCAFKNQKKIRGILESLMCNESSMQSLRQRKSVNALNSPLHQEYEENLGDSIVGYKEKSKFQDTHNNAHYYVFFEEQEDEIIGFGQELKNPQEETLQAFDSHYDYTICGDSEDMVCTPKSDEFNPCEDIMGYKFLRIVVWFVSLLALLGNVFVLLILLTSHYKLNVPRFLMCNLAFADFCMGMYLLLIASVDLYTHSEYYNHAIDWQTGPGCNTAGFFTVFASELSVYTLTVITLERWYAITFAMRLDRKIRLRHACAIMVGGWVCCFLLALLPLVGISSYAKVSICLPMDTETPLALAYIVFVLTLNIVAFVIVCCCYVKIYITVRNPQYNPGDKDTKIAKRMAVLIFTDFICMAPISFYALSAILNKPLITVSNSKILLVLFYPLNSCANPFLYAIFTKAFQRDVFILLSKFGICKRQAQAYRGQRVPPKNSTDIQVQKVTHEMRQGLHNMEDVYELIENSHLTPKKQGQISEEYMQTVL
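TSHR-expressing cells were treated with compounds, then stimulated with TSH at EC80 (4nM final) for 2 hours at 37 deg C. Cellular cAMP was measured by HTRF competition between lysate cAMP and cAMP-d2 for a cryptate-labelled anti-cAMP antibody.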
gsp agonist = gsp mutant agonism; gsp mutant cells, cAMP HTRF, 30 min; Potency, µM (titrated, usually from 76.9 µM), without a hit: at the top dose activation (cAMP increase), usual class: activators; 0.13% of 340,000 active; AID 624287; active means well fitted activation curve with a large enough effect; inconclusive means small, poorly fitted or top-dose-only effect, or another doubt; inactive means no such curve, though single readings can be large or run the other way; cell line not stated here;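 further: phosphodiesterase inhibitor Ro 20-1724 added with compounds to block cAMP breakdown; potency means the concentration at half of the fitted maximal effect; nearly all actives have a fitted effect of over 60% in size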
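Cells stably selected in G418 were plated at 2000/well, grown 16-24 hr, then given compounds in DMSO with the PDE inhibitor […] (300 uM solution added) for 30 min at 37C; cAMP was read by HTRF.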
RXFP1 ag = agonists of human relaxin receptor RXFP1 | HEK293T-RXFP1 cAMP TR-FRET, 30 min; response scale: percent of porcine relaxin response, buffer zero | AID 2676 | Q9HBX9 | 0.3% of 370,000 active | Potency, µM (top dose mostly 57.5 µM), inactives show top-dose activation, actives largely listed as activators; active means well fitted activation curve with a large enough effect; inconclusive means small, poorly fitted or top-dose-only effect; further: potency means the concentration at half of the fitted maximal effect; on the % scale 0 is the no-effect control and ±100 the full control effect; nearly all actives have a fitted effect of over 60% in size
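HEK293 cells stably expressing RXFP1, treated 30 min at 37C with compounds plus PDE4 inhibitor Ro 20174; cAMP measured by HTRF TR-FRET. Normalized to buffer and 29 nM porcine relaxin; EC50 by Hill fit.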
gsp antagonist = antagonists of gsp mutant (McCune-Albright syndrome); gsp-mutant cells, cAMP HTRF, 30 min; Potency, µM (titrated, usually from 76.9 µM), for inactives: at the highest dose activity change, negative = inhibition, usual class: inhibitors; 0.4% of 340,000 active; AID 624288; calls by dose curve; cell line not stated here;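 further: intracellular cAMP measured with PDE inhibitor Ro 20-1724 present during compound exposure; potency means the concentration at half of the fitted maximal effect; on the % scale 0 is the no-effect control and ±100 the full control effect; nearly all actives have a fitted effect of over 65% in size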
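HTRF cAMP measurement after 30 min RT detection following 30 min, 37C compound treatment alongside […] (added as 300 uM solution) in G418-selected cells seeded at 2000/well and grown 16–24 h.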
RXFP1 antagonist = RXFP1 (human) relaxin receptor antagonism | AID 1259400 | HEK293-RXFP1, relaxin-stimulated cAMP HTRF, 30 min; active compounds read low | Q9HBX9 | 0.59% of 350,000 active | activity change, negative = inhibition, % at 57.5 µM;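 active means activity change of -60% or lower, but not beyond a set lower limit; inconclusive means change between -60% and -40%, or beyond the set limit; inactive means change above -40%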; further: on the % scale 0 is the no-effect control and ±100 the full control effect
Active calls of the source: *; u = inconclusive; x = no result shown; [ ] = dose if it differs, or a comment.

SMILES | TSHR antag | gsp agonist | RXFP1 ag | gsp antagonist | RXFP1 antagonist
COc1ccc(CNC(=O)c2ccc3nc(CCc4ccccc4)oc3c2)c(OC)c1 | x | x | 3% | x | x
O=NN(CCCl)C(=O)NC1CCCCC1 | x | x | x | x | 6
O=C(Cn1ncc2c3ccccc3n(Cc3cccc(Cl)c3)c2c1=O)NC1CCCCCC1 | x | x | 7% | x | -2
COC(=O)c1cc2c(=O)c3ccccc3oc2nc1/C=C/N(C)C | 18 | -7%[15.4 µM] | 4% | 35µM* | -18
CCCCc1nn2c(=O)cc(COC(=O)c3ccco3)nc2s1 | x | x | 3% | x | x
Cc1nc2c(C(=O)NCCc3ccc(Cl)cc3)cnn2c(C)c1Cc1ccc(F)cc1 | x | x | -1% | x | -61*
CC(C)S(=O)(=O)C1=NSC2=NC(=O)/C(=C\c3ccc(-c4ccccc4)o3)C(=N)N21 | -86* | 1% | 1% | u | 4
COc1cccc(-n2nnc3c(=O)n(CC(=O)NCC4CCCO4)cnc32)c1 (stereo not given) | 22 | 11µM* | 0% | 21% | 13
CC(C)(C=O)C1=CC(=O)c2ccccc2C1=O | -87* | -13% | 0% | u | x
O=C1C=CC2(O[C@H](c3ccccc3)[C@@H](c3ccccc3)O2)[C@H](Sc2ccccc2O)C1 | x | -7% | x | -13% | -99*
Cc1nc2c(C(=O)NC(C)c3ccccc3)cnn2c(C)c1Cc1ccccc1 (stereo not given) | x | x | -2% | x | -85*
N#Cc1cc(C(=O)c2cc(F)ccc2O)cn(Cc2ccccc2)c1=O | -12 | 9%[15.4 µM] | 0% | -18% | -27
CCOc1ncccc1C(=O)OC(C)C(=O)NC(=O)NC1CCCCC1 (stereo not given) | -7 | 6.3µM* | -1% | 7% | -14
Cc1nc2sc3c(=O)[nH]nnc3c2c(C)c1Br | -2 | u | -1% | 50µM* | -10
CCOc1cccc(CNc2ccc(O)cc2)c1OCc1ccc(Cl)cc1Cl | -18 | 4% | 1% | u | u
CC1C(c2ccc3c(c2)OCO3)c2cc3c(cc2OC1N1CCOCC1)OCO3 (stereo not given) | x | 1% | x | -3% | -73*
Cn1c(=O)c2sccc2n2c(CCCC(=O)NCc3cccnc3)nnc12 | 17 | u | 13µM* | 20% | 26
CCCCN1C(C(=O)c2ccccc2)=C(OC(C)=O)c2ccccc2S1(=O)=O | x | x | 3% | x | -63*
NNC(=O)CSc1nc(-c2ccccc2)nc2c1CCCC2 | -17 | 12% | 0% | -6% | -69*
Clc1ccccc1N=C1NN=C(c2cccs2)CS1 | -17 | 0%[15.4 µM] | 1% | 4% | -83*
CCN1CCc2c(sc(NC(=S)NC(=O)c3ccc(Cl)cc3)c2C(N)=O)C1 | -4 | 11%[15.4 µM] | -6% | -18% | -110*
Cc1oc2ccc(O)c(CN3CCN(C)CC3)c2c1C(=O)Nc1cccc(Cl)c1C | x | x | 0% | x | 1
Cc1ccc(C)c(N2CCN(C(=O)Cn3c(=O)c4cccn4c4ccc(F)cc43)CC2)c1 | x | x | 3% | x | -9
C=CCSc1nnc(NC(=O)c2nc(SCC)ncc2Cl)s1 | 0 | -4% | 0% | u | 7
CCC(=O)N1CCN(c2nc(CC)nc3sc4c(c23)CCCC4)CC1 | -7 | 25%[15.4 µM] | 4% | 20µM* | 3
SMILES | TSHR antag | gsp agonist | RXFP1 ag | gsp antagonist | RXFP1 antagonist
CCc1ccc(-n2c(C)nc3cc(C(=O)NCCc4ccccc4)ccc32)cc1 | x | x | 3% | x | -16
Cc1cc(NC(=O)c2ccc3c(c2)C(=O)N(C2CCCCC2)C3=O)no1 | -9 | -1% | 8% | 0% | -14
CCc1nc(Nc2cccc(O)c2)c2oc3ccccc3c2n1 | -10 | 22% | 5% | -26% | -76*
O=C(CNC(=O)c1ccccc1Br)N/N=C/c1ccccc1O | -3 | -17%[15.4 µM] | 0% | -20% | 8
Cc1ccc(/C=N/NC(=O)C(C)Oc2ccccc2[N+](=O)[O-])s1 (stereo not given) | -2 | -9% | 3% | 11µM* | x
O=C(c1ccc(Oc2ccc([N+](=O)[O-])cc2Cl)cc1)N1CCCC1 | 13 | -7%[15.4 µM] | -1% | 11µM* | -38
CNc1ncnc(Sc2nc(N)nc3nc[nH]c23)c1[N+](=O)[O-] | x | u | x | 1% | 9
NC(=S)n1[nH]c(-c2ccc([N+](=O)[O-])cc2)c(N=Nc2cccc([N+](=O)[O-])c2)c1=O | u | -39% | -2% | 14µM* | -30
COC(=O)c1c(NC(=S)Nc2ccc(CC(=O)O)cc2)sc(C)c1C | -1 | u | 18% | 0% | -63*
Cc1cccc(N2C(=O)CSC23C(=O)N(CC(=O)NCc2ccccc2Cl)c2ccccc23)c1 (stereo not given) | x | x | 1% | x | x
COc1cccc(NC(=O)CCSc2nc(-c3ccco3)cc(C(F)(F)F)n2)c1 | x | x | 0% | x | -3
COc1ccc2c(c1)O[C@@H](c1cccc(C(F)(F)F)c1)[C@H](OC(=O)Nc1ccc(OC(F)F)cc1)C2=O | -7 | 8% | 4% | 11µM* | x
CCS(=O)(=O)c1nc(S(=O)(=O)c2ccc(Cl)cc2)c(NCCCN2CCCC2=O)s1 | 18 | u | 20% | 1% | 26
CCCCc1ccc(NC(=O)Cn2cnc3c2c(=O)n(C)c(=O)n3C)cc1 | x | x | -1% | x | 0
COCCNC(=O)CN1C(=O)CCn2nc(-c3cn(C)c4ccccc34)cc21 | x | x | -2% | x | -14
CC1Cc2ccccc2N1S(=O)(=O)c1nnc(NC(=O)c2ccccc2Br)s1 (stereo not given) | x | x | -2% | x | -27
Cc1sc2ncnc(N3CCC(C(=O)N(C)CC(=O)Nc4ccccc4Br)CC3)c2c1C | -11 | -107% | 6% | 35µM* | -37
CCN1CCN(c2ccc(S(=O)(=O)N3CCOCC3)cc2NC(=O)c2cccc([N+](=O)[O-])c2)CC1 | 5 | 25µM* | x | 9% | -4
CC(C)(C)C(=O)N1N=C(c2ccc(NS(C)(=O)=O)cc2)CC1c1cccs1 (stereo not given) | 13 | 0%[15.4 µM] | 0% | 11µM* | u
O=C(Nc1nc(-c2ccccc2)cs1)C1CCCN(S(=O)(=O)c2ccccc2)C1 (stereo not given) | -75* | -8% | 0% | -29% | -11
Cc1ccc(Cn2ccn(Cc3ccccc3F)c(=O)c2=O)cc1 | x | x | -1% | x | 8
Cc1ccc2nc(N3CCN(C(=O)C4COc5ccccc5O4)CC3)sc2c1 (stereo not given) | x | x | 1% | x | -18
CCOc1ccc(CCNC(=O)CCc2cn(Cc3ccc(F)cc3)c3ccccc23)cc1 | x | x | 6% | x | 11
CCOc1ccc(Nc2nc3c(S(=O)(=O)c4ccc(CC)cc4)nnn3c3ccc(Cl)cc23)cc1 | x | x | 10% | x | -8

Screening data as filed in PubChem.
